Assay outcomes from PubChem BioAssay.
Compounds with a hit are over-represented: about 7.3% of the library has one in this group of screens.
p53 reactivation: re-activators of mutant p53. H1299 p53-A138V BP100-luciferase reporter, luminescence, 24 h. Potency, µM (top dose mostly 92.2 µM), for inactives: at the highest dose activity change, positive = activation, most hits filed as activators. hit rate 0.063% among 320,000. AID 504706; also: % of control where 0% means no effect; nearly all actives have a fitted effect of over 45% in size
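p53-null H1299 cells stably carrying temperature-sensitive p53-A138V and a BP100-luciferase reporter were pinned with compounds (4-point, 1:5 series) and held 24 hrs at 37 deg C. Luminescence was read 10 min after detection reagent.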
NPC1 prom act: activates the NPC1 promoter; Huh7 NPC1 promoter luciferase reporter, 24 h; Potency, µM (doses to about 9.22 µM), without a hit: at the highest dose activation, hits mostly activators; hit rate 2.4% among 320,000; also: % of control where 0% means no effect; nearly all actives have a fitted effect of over 60% in size
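Huh7 cells stably carrying NPC1 promoter–luciferase, plated in Opti-MEM with 10% FBS for 2 h, were exposed to compound in DMSO for 24 h at 37 °C; luciferase reagent was added for 10 min and luminescence read.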
Rab9 prom act: Rab9 promoter activation. Huh7 Rab9 promoter-luciferase reporter, luminescence, 24 h. Potency, µM (series often up to 9.22 µM), for inactives: at the highest dose activation, negative = inhibition, actives largely listed as activators. hit rate 2.8% among 320,000; also: % of control where 0% means no effect; nearly all actives have a fitted effect of over 60% in size
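Huh7 reporter line, Rab9 promoter upstream of luciferase. Compound exposure 24 h at 37 °C in reduced-serum medium with 10% FBS. Read-out: luminescence.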
ELG1 genotoxic: genotoxicity induction in ELG1-luciferase HEK293T cells; HEK293T ELG1-luciferase reporter, luminescence, 16 h; Potency, µM (top dose mostly 46 µM), inactives show at the highest dose activity change, positive = activation, hits mostly activators; hit rate 1.3% among 330,000; also: % of control where 0% means no effect; nearly all actives have a fitted effect of over 60% in size
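ELG1-luciferase HEK293T cells, 2,000/well; compound pinned in; 16 hr, 37 °C, 5% CO2; ONE-Glo, 30 min RT; luminescence on CCD imager.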
SMN2 splice enh: increases expression of the SMN2 splice variant; HEK293 SMN2-luciferase splicing reporter, luminescence, 30-36 h; Potency, µM (titrated, usually from 46.1 µM), inactives show at the top dose activity change, positive = activation, usual class: activators; hit rate 2.8% among 210,000; also: % of control where 0% means no effect; nearly all actives have a fitted effect of over 55% in size
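HEK293 cells carry an SMN2 minigene-luciferase reporter in which exon 7 inclusion puts luciferase in frame. Cells were seeded at 2000 cells/well, attached for 10-12 hours, then exposed to compounds for 30-36 hours at 37C before ONE-Glo luminescence.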
FLuc modulator: counter-screen for miR-21 project: firefly luciferase inhibitors or activators | P08659 | purified FLuc, Km substrates, luminescence inhibition | Potency, µM (titrated, usually from 57.5 µM), for inactives: at the highest dose activity change, negative = inhibition, actives largely listed as inhibitors | hit rate 6.9% among 360,000 | AID 588342;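 also: plate controls were vehicle for no effect and reference inhibitor for full effect; nearly all actives have a fitted effect of over 55% in size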
Target sequence (P08659 whole entry, looked up): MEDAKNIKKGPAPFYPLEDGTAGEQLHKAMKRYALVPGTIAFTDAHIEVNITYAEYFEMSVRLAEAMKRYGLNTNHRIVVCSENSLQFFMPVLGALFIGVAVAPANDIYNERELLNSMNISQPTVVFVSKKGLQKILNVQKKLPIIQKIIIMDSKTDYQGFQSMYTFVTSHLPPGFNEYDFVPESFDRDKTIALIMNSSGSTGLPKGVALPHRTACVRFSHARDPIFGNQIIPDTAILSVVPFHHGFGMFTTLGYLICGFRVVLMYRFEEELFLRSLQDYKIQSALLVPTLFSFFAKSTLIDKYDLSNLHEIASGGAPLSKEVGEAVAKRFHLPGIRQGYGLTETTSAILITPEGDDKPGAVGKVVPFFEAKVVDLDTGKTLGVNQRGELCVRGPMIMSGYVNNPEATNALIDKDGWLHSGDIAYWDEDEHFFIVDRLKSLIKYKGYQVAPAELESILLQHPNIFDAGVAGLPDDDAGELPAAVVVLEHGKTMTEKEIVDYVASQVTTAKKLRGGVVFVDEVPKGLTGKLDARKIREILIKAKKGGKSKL
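Purified P. pyralis luciferase (10nM final) with 10uM D-luciferin and 10uM ATP (Km levels) in 50mM Tris acetate pH 7.5, 10mM Mg acetate, 0.01% Tween-20, 0.05% BSA; qHTS 6-point titration, ~60 µM downward; luminescence read.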
* marks the source's active call; other numbers are inactive results; ? = inconclusive; / = no result given; [ ] = dose if it differs, or a comment. Calls follow the shape of the dose curve; as a rule, active = well fitted curve in the direction sought with a large enough effect; inconclusive = small, poorly fitted or top-dose-only effect, or another doubt; inactive = no such curve, though single readings can be large; an effect the other way counts as inactive or inconclusive. Potency is read from the fitted curve at half-maximal effect.

SMILES	p53 reactivation	NPC1 prom act	Rab9 prom act	ELG1 genotoxic	SMN2 splice enh	FLuc modulator
Cc1ccc(-n2cc(CNCCn3nc(C)cc3C)c(-c3ccc(F)cc3)n2)cc1	3%	-7%	-12%	-6%	/	27µM*
COc1ccccc1N1CCN(C(=O)c2cc(-c3ccccc3O)on2)CC1	19%	12%	3%	22%	-8%	-10%
Cc1cc(C)n(-c2nc(-c3cccc(Cl)c3)cs2)n1	?	?	?	?	18%	11µM*
Cc1cc(C(=O)CSc2nnc(C3CC3)n2C2CC2)c(C)n1C(C)C	?	6%	5%	4%	/	12µM*
O=C(Nc1ccccc1)OCCOc1cccc(Br)c1	/	2%	7%	3%	/	-9%
O=C1CCCCC1Sc1nnc(-c2ccc3c(c2)OCO3)o1 (stereo not drawn)	-5%	0.2µM*	0.1µM*	-9%	?	0.6µM*
CC1CCN(C(=O)c2cc(-c3ccco3)on2)CC1	21%	1.8µM*	2.8µM*	16µM*	/	13µM*
O=C(Nc1ccc2oc(-c3ccccc3)nc2c1)c1ccccc1F	?	?	2.5µM*	19%	13µM*	?
Cc1nc2ccccc2nc(C)c1=NOCc1cccc(F)c1	26%	-2%	-1%	-6%	20µM*	-11%
CCOC(=O)CCNC(=O)Nc1ccc2nc(C)n(Cc3ccc(Cl)cc3)c(=O)c2c1	-8%	-2%	4%	3%	-13%	1%
COc1ccc(CCNC(=O)CSc2cc(=O)n(C)c3ccccc23)cc1OC	/	/	/	/	13%	-1%
Fc1ccc2c(c1)[C@H]1OCC[C@H]1[C@@H](c1ccco1)N2	-4%	-2%	2%	1%	-22%	-1%
CCc1ccc(/C=N/NC(=O)c2nnn(-c3nonc3N)c2C(C)C)cc1	6%	-5%	-7%	5%	/	2.4µM*
O=C(/C=C/c1ccc2c(c1)OCO2)c1ccco1	?	26%	?	?	2%	2.1µM*
C(=N\NCc1ccccc1)/c1ccc2nccnc2c1	7%	3.5µM*	2.5µM*	?	/	12µM*
COc1ccccc1NS(=O)(=O)c1cccc(C(=O)N2CCN(C(=O)c3ccco3)CC2)c1	-13%	-3%	-3%	0%	/	1%
COCCNC(=O)c1c(NC(=O)Cc2coc3cc(C)ccc23)sc2c1CCCC2	/	/	/	/	-20%	?
CC(C)C(=O)Nc1cccc(C(=O)Nc2ccccc2C(=O)O)c1	2%	7%	16%	-1%	-6%	7.6µM*
O=C(Nc1ccc(N2CCOCC2)c(Cl)c1)c1ccc([N+](=O)[O-])o1	-7%	27%	?	?	?	12µM*
CN1CCN(C(=S)c2ccc(-c3cc(Cl)ccc3Cl)o2)CC1	-3%	3%	2%	-1%	/	17µM*
COCCC1CCCCN1C(=O)c1cc(COc2cccc(C(C)=O)c2)on1 (stereo not drawn)	0%	?	?	15%	/	?
Cn1c(/C(C#N)=C/c2ccncc2)nc2ccccc21	23%	-5%	-5%	0%	-6%	-12%
CCNC(=S)N/N=C/c1sc(N2CCCCC2)nc1-c1cccs1	26%	26%	?	?	/	1.9µM*
Cc1ccc(C)c(OCCCCn2cnc3ccccc3c2=O)c1	-3%	-1%	-3%	-5%	/	-12%
S=C(c1ccc(-c2ccc(Br)cc2)o1)N1CCOCC1	?	3.5µM*	2µM*	?	/	3µM*
O=C1/C(=C/c2cccs2)Cc2ccccc21	40µM*	21%	19%	?	/	3.8µM*
COc1cccc(C(=O)OCC(=O)NCc2ccc3c(c2)OCO3)c1OC	3%	/	/	0%	/	/
NC(=O)c1cccc2ccccc12	-3%	1%	-3%	0%	/	-2%
O=C(Nc1ccccn1)c1cccnc1	6%	-2%	-3%	-3%	23%	3%
